In PubChem BioAssay (EPA / NIEHS) one finds outcome and AC50 data, which are given here for 39 compounds.

The source made the active and inactive calls. Rule for the calls: active = hit-call score of the fitted dose curve at least 0.9, where 1 is the maximum; inactive = score below 0.9.

The assay can be described thus: ATG_E_Box_CIS: Attagene CIS-FACTORIAL HepG2 Assay for human Enhancer Box (E-box) (AID 2282936). Particulars: HepG2 E-box cis-reporter transcription, actives raise or lower the signal. The essentials:
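DMSO served as negative control and baseline for bidirectional fitting. Human hepatoma HepG2 cells, transiently transfected with cis-reporter constructs, were dosed 24 h; reporter mRNA read by RT-PCR and capillary electrophoresis.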
`OC[C@@H](O)[C@H]1O[C@@H]2O[C@H](C(Cl)(Cl)Cl)O[C@@H]2[C@H]1O`: the result was inactive.
On the same count and under the same terms, then `O=C(Cc1ccccc1)OCCc1ccccc1`, with “inactive”; and `CCC[N+](CCC)(CCC)CCC`, with “inactive”.
On the same count and under the same terms, then `N#Cc1ccccc1Cl`, with “inactive”.
On to `Cc1cc(C(C)(C)c2ccc(O)c(C)c2)ccc1O`, for which the result was inactive.
`C#CCO`: the outcome was inactive.
Same read-out and setting: the entry for `O=NN1CCOCC1` is “inactive”.
With `CCCSP(=S)(OCC)Oc1ccc(Cl)cc1Cl` (centres undefined), the outcome was inactive.
The same measure, in the same setting: then `COCCl`, with “inactive”; and `CNC(=O)O/N=C/C(C)(C)S(C)(=O)=O`, with “inactive”.
On to `c1cc[c]([Sb]([c]2ccccc2)[c]2ccccc2)cc1`, for which the outcome was inactive.
The same measure, in the same setting: the entry for `CN(N=O)C(N)=O` is “inactive”.
Consider `CCC[CH2][Sn]([CH2]CCC)([CH2]CCC)[CH2]CCC`, for which the concentration at half-maximal activity (AC50) (as a rule, the concentration giving half of the maximal activity seen) was 14 µM (active).
The same measure, in the same setting: the figure for `CC(c1ccccc1)(c1ccc(O)cc1)c1ccc(O)cc1` is 16.9 µM (active).
Same read-out and setting: the figure for `C[CH2][Hg][S]c1ccccc1C(=O)O` is 6.19 µM (active).
Consider `O=C(Nc1ccc(Br)cc1)c1cc(Br)cc(Br)c1O`, for which the result was inactive.
Regarding `COC(F)(C(F)(F)C(F)(F)F)C(F)(C(F)(F)F)C(F)(F)F` (centres undefined), the result was inactive.
Take `Clc1cccc(Cl)c1`: the result was inactive.
On the same count and under the same terms, the entry for `CC1CC(=O)O1` (centres undefined) is “inactive”; for `CCCCCCCCCCCCBr` it is “inactive”; for `Cc1ccc2nc3sc(=O)sc3nc2c1` it is “inactive”.
In the case of `ClCCCCl`, the result was inactive.
Regarding `Brc1c(Br)c(Br)c(Oc2c(Br)c(Br)c(Br)c(Br)c2Br)c(Br)c1Br`, the result was inactive.
As for `Clc1cccc(Cl)c1Cl`, the result was inactive.
On the same count and under the same terms, then `CC(C)(c1ccc(O)c(-c2ccccc2)c1)c1ccc(O)c(-c2ccccc2)c1`, with “inactive”; and `Clc1cnc(Oc2ccc(Oc3ncc(Cl)cc3Cl)cc2)c(Cl)c1`, with “inactive”; and `CCOP(=S)(OCC)OP(=S)(OCC)OCC`, with “inactive”.
Same read-out and setting: then `CCCCCCCCBr`, with “inactive”.
For the compound `CC1(C)COP(Oc2ccccc2)OC1`, the outcome was inactive.
The same measure, in the same setting: then `Cc1ccc(CCl)cc1`, with “inactive”.
The same measure, in the same setting: then `Cc1c([N+](=O)[O-])c(C)c([N+](=O)[O-])c(C(C)(C)C)c1[N+](=O)[O-]`, with “inactive”.
Take `CC(C)N(C(=O)CCl)c1ccccc1`: the half-maximal activity concentration (AC50) is 18 µM (active).
As for `Brc1ccc(Oc2c(Br)cc(Br)cc2Br)c(Br)c1`, the result was inactive.
With `O=NN1CCCCCCC1`, the result was inactive.
Consider `CC[N+](CC)(CC)CC`, for which the result was inactive.
The same measure, in the same setting: then `O=NN1CCCCCC1`, with “inactive”; and `COC(=O)Nc1cccc(OC(=O)Nc2cccc(C)c2)c1`, with “inactive”.
For `COP(=S)(OC)Oc1cc(Cl)c(I)cc1Cl`, the AC50 is 34.7 µM (active).
`Cc1cc(Cl)ccc1OCCCC(=O)O`: the outcome was inactive.
